A549 tox: Nrf2 qHTS screen for inhibitors: counterscreen for cytotoxicity. A549 ARE-Fluc cells, CellTiter-Fluor viability, 18-24 h. Potency, µM (top dose mostly 46 µM), for the others: top-dose activity change, negative = cytotoxicity, usual class: inhibitors. 390,000 compounds, 0.16% hits. AID 504648, 2011; further: potency means the concentration at half of the fitted maximal effect; on the % scale 0 is the no-effect control and ±100 the full control effect
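Cytotoxicity counterscreen: CellTiter-Fluor fluorescence was measured in A549 ARE_Fluc cells after 18-24 h of compound exposure in a concentration series. The subsequent BugLite luminescent read reports ARE-luciferase activity.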
GALK inhibitor: qHTS Assay for Inhibitors of Human Galactokinase (GALK). P51570. 270,000 compounds, 0.007% hits. Purified GALK, Kinase-Glo residual ATP luminescence. Potency, µM (doses to about 57.5 µM), without a hit: at the top dose activity change, negative = inhibition, most hits filed as inhibitors; further: potency means the concentration at half of the fitted maximal effect; on the % scale 0 is the no-effect control and ±100 the full control effect
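Quantitative HTS: GALK 5 nM, ATP 35 uM, galactose 100 uM, 1 h room temperature, then luciferase-based ATP detection.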
PI4K2A inh: qHTS for small molecular inhibitors of PI4K2A; AID 1346378, 2018; activity change, negative = inhibition, % at 76.9 µM; Phosphatidylinositol 4-kinase type 2-alpha (Homo sapiens), Q9BTU6; 420,000 compounds, 0.13% hits; purified PI4K2A, ADP-Glo luminescence, 1 h; hits give low values; in the data active means activity change below about -50%; inconclusive means mostly about -30% to -49%;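 further: -100% = wells without enzyme as full effect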
Target sequence (Q9BTU6 whole entry, looked up): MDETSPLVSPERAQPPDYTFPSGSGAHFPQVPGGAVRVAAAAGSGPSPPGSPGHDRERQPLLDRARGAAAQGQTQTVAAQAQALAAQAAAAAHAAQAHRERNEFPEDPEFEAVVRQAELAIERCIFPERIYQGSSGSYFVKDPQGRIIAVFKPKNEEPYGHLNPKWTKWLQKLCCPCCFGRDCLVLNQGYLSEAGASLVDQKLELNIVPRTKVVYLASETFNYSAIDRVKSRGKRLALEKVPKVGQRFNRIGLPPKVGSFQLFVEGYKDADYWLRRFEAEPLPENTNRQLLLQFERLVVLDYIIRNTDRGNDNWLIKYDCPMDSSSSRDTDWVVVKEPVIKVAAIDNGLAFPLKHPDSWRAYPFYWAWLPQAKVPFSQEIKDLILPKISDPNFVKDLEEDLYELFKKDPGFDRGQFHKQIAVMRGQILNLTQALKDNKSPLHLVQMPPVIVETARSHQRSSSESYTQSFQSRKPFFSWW
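PI4K2A activity was measured by ADP-Glo luminescence: enzyme (4 ug/mL stock) and phosphatidylinositol (1.2 mM stock) in Tris pH 7.5/MgCl2/EGTA/Triton X-100 buffer were reacted with ATP (300 microM stock) for one hour at ambient temperature.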
Nrf2 inh: Nrf2 qHTS screen for inhibitors. A549 ARE-Fluc reporter, luciferase luminescence, 18-24 h. Potency, µM (doses to about 46 µM), for inactives: at the top dose activity change, negative = inhibition, usual class: inhibitors. 360,000 compounds, 2.1% hits. AID 504444, 2011; further: potency means the concentration at half of the fitted maximal effect; on the % scale 0 is the no-effect control and ±100 the full control effect; nearly all actives have a fitted effect of over 60% in size
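Concentration-response testing used A549 ARE_Fluc cells at 5000 cells/well. Following an 18-24 h compound incubation, viability was read by fluorescence (Ex 405/Em 525) and luciferase output by luminescence.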
miR-21 reporter: qHTS Assay for Modulators of miRNAs and/orActivators of miR-21. HeLa miR-21 FLuc reporter, luciferase, 48 h. Potency, µM (titrated, usually from 38.3 µM), for inactives: at the highest dose activity change, positive = activation, most hits filed as activators. 340,000 tested, under 10 active;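 further: % of control where 0% means no effect; miR-21 action dims this reporter so a rising signal means less miR-21 action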
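Using DMEM plus 10% FBS, HeLa miR-21-FLuc cells are incubated with test compounds (final up to about 40uM) for 48 hours; firefly luciferase signal is then imaged following reagent-mediated lysis.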
Nrf2 activator: qHTS of Nrf2 Activators; 410,000 compounds, 0.31% hits; Potency, µM (highest dose often 46.1 µM), for inactives: at the top dose activation, most hits filed as activators; AREc32 ARE-luciferase reporter (MCF7-derived line), luminescence, 24 h; further: potency means the concentration at half of the fitted maximal effect; % of control where 0% means no effect; nearly all actives have a fitted effect of over 65% in size
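Nrf2 activation is followed as ARE-luciferase induction in the AREc32 line after one day of compound treatment; luminescence is read with Steady-Glo.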
Numbers without * were called inactive; ? = inconclusive; . = no result given. Compounds with a hit are over-represented: about 2.2% of the library has one in this group of screens. Unless noted, the call rests on the fitted dose curve; in most records, active means well fitted curve in the direction sought with a large enough effect; inconclusive means small, poorly fitted or top-dose-only effect, or another doubt; inactive means no such curve, though single readings can be large; an effect the other way counts as inactive or inconclusive.

SMILES	A549 tox	GALK inhibitor	PI4K2A inh	Nrf2 inh	miR-21 reporter	Nrf2 activator
Cc1nn(-c2ccccc2)c(N2CCCC2)c1/C=N/Nc1ccc(S(=O)(=O)Nc2ccccc2)cc1[N+](=O)[O-]	?	3.2%	0.6	8.2µM*	-2.4%	0.0%
COc1ccc(-c2nnc(SCC(=O)N(Cc3ccccc3)C(C)(C)C)o2)cc1OC	-16.4%	4.4%	6.1	23.1µM*	?	-0.5%
COc1cccc(NS(=O)(=O)c2ccc3[nH]cc(C(=O)NCCC(C)C)c(=O)c3c2)c1	-14.7%	0.0%	-3.3	16.4µM*	20.4%	3.5%
CCC(C)(CCN1CCOCC1)N(Cc1cc2ccccc2n(C)c1=O)C(=O)C1CCCCC1 (stereo not drawn)	-15.2%	.	.	6.8%	.	.
O=C(CSc1nnc(CCc2ccccc2)n1-c1ccc(Cl)cc1)c1ccccc1	?	0.0%	-1.1	23.1µM*	-2.9%	3.7%
COc1ccc(-c2nc(Cn3c(SCc4cccc(F)c4)nc4cccnc43)c(C)o2)cc1	-24.6%	.	3.3	20.6µM*	4.3%	-1.2%
CN(C)/C=C1\C(=O)N(c2ccc([N+](=O)[O-])cc2)N=C1c1ccccc1	-21.1%	-0.3%	-50.7*	?	-39.3%	7.5%
Cc1cnc(Nc2nc3ccccc3o2)nc1C(=O)Nc1cccc(C(F)(F)F)c1	?	2.3%	-2.8	16.4µM*	-15.0%	6.7%
CCN(CC)C(=O)COc1ccc(-c2nnc(N3CCCCC3)c3ccccc23)cc1	-11.0%	-4.1%	5.4	-10.6%	-2.6%	2.3%
O=C(Cn1ccc2cc(S(=O)(=O)N3CCCCCC3)ccc21)NCCc1ccc(Cl)cc1	-2.0%	.	5.0	25.9µM*	0.8%	5.8%
O=C1c2ccccc2CC1Sc1nnc(-c2ccccn2)o1 (stereo not drawn)	7.2%	9.6%	-1.1	?	-39.7%	12.6µM*
O=C(Nc1nc2c(s1)CCCC2)c1ccc(Br)o1	-1.2%	6.1%	-17.0	?	-6.2%	12.6µM*
COc1cc(NC(=O)Nc2ccc3c(c2)OCO3)cc(OC)c1OC	-2.0%	0.9%	0.6	7.2%	-12.5%	4.3%
CN=c1sc2c(n1C)C(=O)c1ccccc1C2=O	?	.	-13.9	20.6µM*	.	5.5%
COC(=O)c1c(C)[nH]c(C(=O)/C=C/c2ccc(C)cc2)c1C	8.2%	3.0%	5.9	2.59µM*	-8.3%	2.7%
NCCCn1c(C(=O)c2cc(Cl)c(N)c(Cl)c2)c2ccc(C(F)(F)F)cc2[n+]1[O-]	-19.2%	.	-6.6	15.7%	.	3.9%
COc1ccc(C2=Nn3c(nnc3-c3ccc(OC)c(OC)c3)SC2)cc1	-7.8%	.	.	1.0%	.	.
O=C(c1ccc([N+](=O)[O-])s1)N1CCN(c2ccccc2)CC1	?	-2.6%	2.2	20.6µM*	1.0%	-2.7%
COc1ccc(C2c3c(nc(C)[nH]c3=O)Oc3ccc4ccccc4c32)cc1OC (stereo not drawn)	13.8%	.	.	-7.0%	.	.
Cc1ccc(NC(=O)CCS(=O)(=O)c2cc3c(cc2Cl)NC(=O)CO3)cc1	-2.5%	-6.9%	6.0	-13.1%	0.1%	0.1%
CNc1ccc(Br)cc(C(=O)/C=C/c2cc(OC)ccc2OC)c1=O	?	-3.1%	-13.2	?	19.8%	14.1µM*
COc1ccccc1OCC(=O)Nc1ccncc1	-1.9%	-1.9%	3.5	-20.4%	-6.3%	3.7%
COc1ccc(C2NC(=S)NC3=C2CCCC3=C2SCCS2)cc1 (stereo not drawn)	-21.2%	9.0%	-5.4	?	-15.9%	3.16µM*
O=C(Nc1ccc(OC(F)(F)F)cc1)Nc1c(-c2ccccc2)nc2ncccn12	.	.	3.7	.	.	.
Cc1cc(C(=O)CSc2nnc(-c3cccs3)o2)c(C)n1-c1ccccc1	-3.3%	1.2%	0.5	20.6µM*	10.3%	-0.5%
SMILES	A549 tox	GALK inhibitor	PI4K2A inh	Nrf2 inh	miR-21 reporter	Nrf2 activator
Cc1ccc(-n2nc3c(=O)n(C(C)C(=O)NCc4ccco4)nc(C)c3c2C)cc1 (stereo not drawn)	8.2%	-5.1%	-3.9	-1.6%	2.3%	4.4%
COc1cccc(C2c3c(ncn(-c4ccc(Br)cc4)c3=N)Oc3ccc4ccccc4c32)c1 (stereo not drawn)	-16.3%	.	.	-13.3%	.	.
COP(=O)(OC)C(NC(=O)OCc1ccccc1)C(C)C (stereo not drawn)	.	.	0.2	.	.	.
COC(=O)[C@]12C[C@H](CC(=O)NCCc3ccccc3OC)C(=O)N(Cc3cccc4ccccc34)C1=C[C@H](C(C)(C)C)O[C@@H]2C	.	.	-0.3	.	.	.
CC[n+]1c(C)sc2c3ccsc3ccc21	0.6%	-0.2%	-2.3	6.2%	1.0%	2.6%
COC(=O)c1cc2c(=O)c3ccccc3oc2nc1C	-0.2%	-1.8%	-2.1	?	-32.5%	7.94µM*
Cc1cccc(/C=C/c2onc(C)c2[N+](=O)[O-])n1	18.4µM*	.	15.8	14.6µM*	.	21.1%
O=C(/C=C/c1ccccc1Cl)c1ccc(O)cc1	10.0%	7.0%	-4.8	1.3%	12.0%	?
COc1ccc(CNC(=O)c2sc3nc4c(c(C(F)(F)F)c3c2N)CCC4)cc1OC	0.3%	1.3%	0.1	23.1µM*	-10.1%	-0.7%
O=C(NC(=S)Nc1cccc2cccnc12)c1ccccc1	-2.2%	0.9%	2.9	?	-18.9%	4.47µM*
COC(=O)c1ccc(NS(=O)(=O)c2cc3c4c(c2)CCC(=O)N4CCC3)cc1	0.1%	.	3.3	23.1µM*	.	5.0%
Cc1cc(C(=O)O[C@@H]2CCC[C@@]3(C(=O)N(Cc4ccccc4)c4ccccc43)[C@H]2NC(=O)CCc2ccccc2)no1	.	.	-4.1	.	.	.
Cc1ccccc1C(=O)NNC(=S)Nc1cccc(C(F)(F)F)c1	?	0.1%	-16.6	11.6µM*	?	-1.7%
CCN(C(=O)CSc1nnc(-c2cc(OC)c(OC)c(OC)c2)o1)c1ccccc1	1.6%	.	-1.2	-14.0%	5.7%	7.6%
O=C(NCc1cccnc1)O[C@H]1CC[C@@]23CCCN2C(=O)CCC[C@H]3C1	.	.	-3.3	.	.	.
CCCC1CCC2(CC1)CCC2OC(=S)Nc1ccc(I)cc1 (stereo not drawn)	.	.	-0.8	.	.	.
O=C(COc1ccc(Cl)cc1Cl)NCC1(N2CCOCC2)CCCCC1	-0.5%	.	-4.2	23.1µM*	.	0.1%
COc1ccc(S(=O)(=O)N(C)c2ccc(C(=O)N3CCCCC3)cc2)cc1OC	5.4%	-1.4%	-6.1	11.6µM*	0.8%	1.8%
CCOC(=O)c1cccc(NC(=O)C2CCN(S(=O)(=O)c3cccs3)CC2)c1	?	0.4%	3.1	.	22.0%	2.0%

Source: PubChem
